Several values for one entry are separate records, joined by “and”; a condition that tells them apart may be missing. Equal values may be shown once. Records with an inconclusive call do not appear. The source holds several records for some structures; these can differ, active in one and inactive in another. Activity calls are given as the source filed them. The calls were made as follows, unless noted: active = hit-call score of the fitted dose curve at least 0.9, where 1 is the maximum; inactive = score below 0.9.

The target of one assay is Nucleoli Translocation, AR (gene 367) (UniProt P10275). As to the kind of experiment: UPITT_HCI_U2OS_AR_TIF2_Nucleoli_Agonist: University of Pittsburgh U2OS Androgen Receptor-Transcriptional Intermediary Factor 2 (AR-TIF2) Agonism High Content Imaging Assay for Nucleoli Translocation (AID 2283998; active = hit-call score of the fitted dose curve at least 0.9, where 1 is the maximum).
Chain of Nucleoli Translocation, AR (gene 367) (P10275 whole entry, looked up): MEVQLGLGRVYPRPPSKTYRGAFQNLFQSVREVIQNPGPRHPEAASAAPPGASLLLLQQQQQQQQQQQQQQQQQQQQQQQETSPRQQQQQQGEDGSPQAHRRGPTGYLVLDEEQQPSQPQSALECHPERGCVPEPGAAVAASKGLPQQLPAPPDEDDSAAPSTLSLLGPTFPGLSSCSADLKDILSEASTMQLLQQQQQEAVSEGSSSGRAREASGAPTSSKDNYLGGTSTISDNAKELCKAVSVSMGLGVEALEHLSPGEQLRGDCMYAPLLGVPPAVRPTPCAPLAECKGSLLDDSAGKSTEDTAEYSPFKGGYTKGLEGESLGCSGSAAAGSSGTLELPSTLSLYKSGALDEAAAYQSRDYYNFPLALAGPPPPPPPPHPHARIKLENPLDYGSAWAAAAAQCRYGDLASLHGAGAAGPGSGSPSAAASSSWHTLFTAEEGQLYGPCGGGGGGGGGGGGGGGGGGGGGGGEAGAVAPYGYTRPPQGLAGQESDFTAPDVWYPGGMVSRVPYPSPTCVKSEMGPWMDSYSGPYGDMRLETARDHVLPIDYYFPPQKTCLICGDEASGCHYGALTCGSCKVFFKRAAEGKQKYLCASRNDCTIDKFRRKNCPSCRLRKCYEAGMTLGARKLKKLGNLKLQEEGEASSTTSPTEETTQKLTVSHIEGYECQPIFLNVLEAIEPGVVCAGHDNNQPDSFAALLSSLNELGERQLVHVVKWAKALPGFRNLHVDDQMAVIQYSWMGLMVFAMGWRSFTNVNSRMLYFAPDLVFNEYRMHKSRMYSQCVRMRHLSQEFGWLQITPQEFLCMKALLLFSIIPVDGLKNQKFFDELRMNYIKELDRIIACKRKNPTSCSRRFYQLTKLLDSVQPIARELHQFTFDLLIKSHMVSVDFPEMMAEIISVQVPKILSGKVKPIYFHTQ
Conditions: not given
An outline of the steps: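 RFP-AR / GFP-TIF2 cells; cpds diluted in serum-free medium; single-point screen 20 uM final (0.2% DMSO), actives confirmed in triplicate; conc-response 0.195–50 uM final (0.5% DMSO). Readout: nucleolar red fluorescence, positive direction vs DMSO.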
On to `CCC(C)(C)C(=O)OC1=C(c2ccc(Cl)cc2Cl)C(=O)OC12CCCCC2`, for which the molecule was classed as inactive.

In the case of `Oc1ccc(Cl)cc1Cc1ccccc1`, the concentration at half-maximal activity (AC50) was 13 µM (active).

In the case of `O=[N+]([O-])/N=C1\NCCN1Cc1ccc(Cl)nc1`, the outcome was inactive.

As to `O=C(O)CCCOc1ccc(Cl)cc1Cl`, the call was inactive.

As to `O=[N+]([O-])c1c(Cl)c(Cl)c(Cl)c(Cl)c1Cl`, the molecule was classed as inactive.

Turning to `O=S1OCC2C(CO1)C1(Cl)C(Cl)=C(Cl)C2(Cl)C1(Cl)Cl` (stereo unspecified), the result was inactive.

Take `C#CCN1C(=O)COc2cc(F)c(N3C(=O)C4=C(CCCC4)C3=O)cc21`: the result was inactive.

Take `C[C@H]1[C@H](c2ccc(Cl)cc2)SC(=O)N1C(=O)NC1CCCCC1`: the molecule was called inactive.

As for `Cc1[nH]c(=O)n(C(C)(C)C)c(=O)c1Cl`, the outcome was inactive.

The target in another assay is Ratio of Nucleoli Translocation and Cytoplasm, AR (gene 367) (UniProt P10275). As to the kind of experiment: UPITT_HCI_U2OS_AR_TIF2_Nucleoli_Cytoplasm_Ratio_Antagonist: University of Pittsburgh U2OS Androgen Receptor-Transcriptional Intermediary Factor 2 (AR-TIF2) Antagonism High Content Imaging Assay for Ratio of Nucleoli Translocation and Cytoplasm (AID 2283999; active = hit-call score of the fitted dose curve at least 0.9, where 1 is the maximum;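 also: antagonists lower the DHT-driven ratio of nucleolar to cytoplasmic red signal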).
Chain of Ratio of Nucleoli Translocation and Cytoplasm, AR (gene 367) (P10275 whole entry, looked up): as above
Conditions: not given
An outline of the steps: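 U2OS cells expressing RFP-tagged human AR and GFP-tagged TIF2; compounds tested at 20 uM final (0.2% DMSO) in primary screen, 0.195–50 uM (0.5% DMSO) for concentration response. Readout: nucleolar-to-cytoplasmic red fluorescence ratio by high-content imaging, fitted relative to DHT.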
Take `CCCN(CCC)c1c([N+](=O)[O-])cc(C(F)(F)F)cc1[N+](=O)[O-]`: the result was inactive.

As for `CCC(C)(C)C(=O)OC1=C(c2ccc(Cl)cc2Cl)C(=O)OC12CCCCC2`, the outcome was inactive.

With `Oc1ccc(Cl)cc1Cc1ccccc1`, the AC50 was 7.42 µM (active).

On to `O=[N+]([O-])c1c(Cl)c(Cl)c(Cl)c(Cl)c1Cl`, for which the result was inactive.

For `O=S1OCC2C(CO1)C1(Cl)C(Cl)=C(Cl)C2(Cl)C1(Cl)Cl` (stereo unspecified), the result was inactive.

In the case of `C#CCN1C(=O)COc2cc(F)c(N3C(=O)C4=C(CCCC4)C3=O)cc21`, the outcome was inactive.

`C[C@H]1[C@H](c2ccc(Cl)cc2)SC(=O)N1C(=O)NC1CCCCC1`: the result was inactive.

The target is the same in another assay. As to the kind of experiment: UPITT_HCI_U2OS_AR_TIF2_Nucleoli_Cytoplasm_Ratio_Agonist: University of Pittsburgh U2OS Androgen Receptor-Transcriptional Intermediary Factor 2 (AR-TIF2) Agonism High Content Imaging Assay for Ratio of Nucleoli Translocation and Cytoplasm (AID 2284000; active = hit-call score of the fitted dose curve at least 0.9, where 1 is the maximum;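 also: hits raise the red nucleolar to cytoplasm ratio above vehicle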).
Conditions: not given
An outline of the steps: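 U2OS cells expressing RFP-tagged human AR and GFP-tagged TIF2 were imaged by high-content fluorescence microscopy. The endpoint is the ratio of nucleolar to cytoplasmic red fluorescence, fitted for gain of signal relative to DMSO. Concentration-response spanned 0.195 to 50 uM final (0.5% DMSO).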
With `CCCN(CCC)c1c([N+](=O)[O-])cc(C(F)(F)F)cc1[N+](=O)[O-]`, the result was inactive.

For `CCC(C)(C)C(=O)OC1=C(c2ccc(Cl)cc2Cl)C(=O)OC12CCCCC2`, the outcome was inactive.

In the case of `O=[N+]([O-])/N=C1\NCCN1Cc1ccc(Cl)nc1`, the result was inactive.

For `O=C(O)CCCOc1ccc(Cl)cc1Cl`, the outcome was inactive.

Consider `O=[N+]([O-])c1c(Cl)c(Cl)c(Cl)c(Cl)c1Cl`, for which the outcome was inactive.

Turning to `C#CCN1C(=O)COc2cc(F)c(N3C(=O)C4=C(CCCC4)C3=O)cc21`, the result was inactive.

On to `CCOC1Oc2ccc(OS(C)(=O)=O)cc2C1(C)C` (stereo unspecified), for which the result was inactive.

As for `C[C@H]1[C@H](c2ccc(Cl)cc2)SC(=O)N1C(=O)NC1CCCCC1`, the outcome was inactive.

As to `Cc1[nH]c(=O)n(C(C)(C)C)c(=O)c1Cl`, the result was inactive.

System in a further assay: not listed separately
As to the kind of experiment: CCTE_Simmons_MITO_basal_resp_rate: CCTE's HepG2 Seahorse XF Respirometric Screening Assay at Basal Respiratory State, Simmons Lab (AID 2284001). Conditions: actives raise or lower the signal. An outline of the steps:
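HepG2 cells were given test chemicals at 7 concentrations, 125 nM to 100 uM final, and oxygen consumption rate was read every 6 min (3 min mix, 3 min measure) over 72 min. Basal-phase OCR was fitted bidirectionally against DMSO.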
Take `Oc1ccc(Cl)cc1Cc1ccccc1`: the AC50 was 18.3 µM (active) and 24 µM (active).

On to `N#Cc1c(Cl)c(Cl)c(Cl)c(C#N)c1Cl`, for which the AC50 is 22.9 µM (active).

In the case of `O=C(O)CCCOc1ccc(Cl)cc1Cl`, the AC50 is 32.5 µM (active).

On to `CC[C@H](C)[C@H]1O[C@]2(C=C[C@@H]1C)C[C@@H]1C[C@@H](C/C=C(\C)[C@@H](O[C@H]3C[C@H](OC)[C@@H](O[C@H]4C[C@H](OC)[C@@H](O)[C@H](C)O4)[C@H](C)O3)[C@@H](C)/C=C/C=C3\CO[C@@H]4[C@H](O)C(C)=C[C@@H](C(=O)O1)[C@]34O)O2` (tested in a mixture with another compound), for which the AC50 was 24.7 µM (active).

With `CCC(C)(NC(=O)c1cc(Cl)c(C)c(Cl)c1)C(=O)CCl` (stereo unspecified), the call was inactive.

Regarding `CCC(C)Nc1c([N+](=O)[O-])cc(C(C)(C)C)cc1[N+](=O)[O-]` (stereo unspecified), the molecule was called inactive.

With `CCOCN(C(=O)CCl)c1c(C)cccc1CC`, the call was inactive.

Turning to `C#CCN1C(=O)COc2cc(F)c(N3C(=O)C4=C(CCCC4)C3=O)cc21`, the half-maximal activity concentration (AC50) is 64.9 µM (active).

With `CC(C)(C)C(O)/C(=C\c1ccc(Cl)cc1Cl)n1cncn1` (stereo unspecified), the AC50 was 15.8 µM (active).

Consider `CCOC1Oc2ccc(OS(C)(=O)=O)cc2C1(C)C` (stereo unspecified), for which the half-maximal activity concentration (AC50) was 33.5 µM (active).

With `Oc1cc(Cl)ccc1Oc1ccc(Cl)cc1Cl`, the AC50 is 21 µM (active) and the molecule was classed as inactive.

Turning to `O=C(O)COc1ccc(Cl)cc1Cl`, the call was inactive.

Take `CC1(c2ccc(Oc3ccccc3)cc2)OC(=O)N(Nc2ccccc2)C1=O` (stereo unspecified): the AC50 is 4.7 µM (active).

For `CCCN(CCOc1c(Cl)cc(Cl)cc1Cl)C(=O)n1ccnc1`, the half-maximal activity concentration (AC50) was 11.2 µM (active).

Take `COP(=S)(OC)Oc1ccc([N+](=O)[O-])cc1`: the molecule was called inactive.

System in another assay: not listed separately
As to the kind of experiment: CCTE_Simmons_MITO_max_resp_rate: CCTE's HepG2 Seahorse XF Respirometric Screening Assay at Maximal Respiratory State [uncoupled], Simmons Lab (AID 2284002). The conditions noted are these: actives raise or lower the signal. An outline of the steps:
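HepG2, Seahorse XF96, maximal OCR post-FCCP. Cpd 125 nM–100 uM final (7 conc), n=3 biological. Kinetic reads every 6 min (3 min mix/3 min measure) over 72 min; fit bidirectional vs DMSO.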
For `Oc1ccc(Cl)cc1Cc1ccccc1`, the AC50 is 32.8 µM (active) and 41.5 µM (active).

On to `N#Cc1c(Cl)c(Cl)c(Cl)c(C#N)c1Cl`, for which the result was inactive.

As to `O=C(O)CCCOc1ccc(Cl)cc1Cl`, the molecule was called inactive.

Regarding `CC[C@H](C)[C@H]1O[C@]2(C=C[C@@H]1C)C[C@@H]1C[C@@H](C/C=C(\C)[C@@H](O[C@H]3C[C@H](OC)[C@@H](O[C@H]4C[C@H](OC)[C@@H](O)[C@H](C)O4)[C@H](C)O3)[C@@H](C)/C=C/C=C3\CO[C@@H]4[C@H](O)C(C)=C[C@@H](C(=O)O1)[C@]34O)O2` (tested in a mixture with another compound), the concentration at half-maximal activity (AC50) is 18 µM (active).

With `CCC(C)(NC(=O)c1cc(Cl)c(C)c(Cl)c1)C(=O)CCl` (stereo unspecified), the molecule was classed as inactive.

For `CCC(C)Nc1c([N+](=O)[O-])cc(C(C)(C)C)cc1[N+](=O)[O-]` (stereo unspecified), the molecule was called inactive.

`CCOCN(C(=O)CCl)c1c(C)cccc1CC`: the outcome was inactive.

As to `C#CCN1C(=O)COc2cc(F)c(N3C(=O)C4=C(CCCC4)C3=O)cc21`, the AC50 is 53.1 µM (active).

For `CC(C)(C)C(O)/C(=C\c1ccc(Cl)cc1Cl)n1cncn1` (stereo unspecified), the AC50 was 21.1 µM (active).

With `CCOC1Oc2ccc(OS(C)(=O)=O)cc2C1(C)C` (stereo unspecified), the AC50 is 35.3 µM (active).

With `Oc1cc(Cl)ccc1Oc1ccc(Cl)cc1Cl`, the concentration at half-maximal activity (AC50) was 19.3 µM (active).

For `O=C(O)COc1ccc(Cl)cc1Cl`, the molecule was called inactive.

In the case of `CC1(c2ccc(Oc3ccccc3)cc2)OC(=O)N(Nc2ccccc2)C1=O` (stereo unspecified), the AC50 is 3.04 µM (active).

In the case of `CCCN(CCOc1c(Cl)cc(Cl)cc1Cl)C(=O)n1ccnc1`, the AC50 was 18 µM (active).

Take `COP(=S)(OC)Oc1ccc([N+](=O)[O-])cc1`: the molecule was called inactive.
